# Source: the supplement of paper PMC10849652
# Of roughly 8,800 targets only a part is listed; those with a hit were picked by preference. About 0.5% of all pairs of compound and target were hits. A number with no mark means an inactive call.
# Key:
# Experiment in all cases: log2 fold change, soluble protein after heating vs DMSO (PISA); higher = thermal stabilisation; K562 lysate, 10 uM; active = over 0.2 and 3.5 SD of the protein, either way, in both replicates (recomputed)
# alvocidib = compound: CN1CC[C@H](c2c(O)cc(O)c3c(=O)cc(-c4ccccc4Cl)oc23)[C@H](O)C1 [alvocidib]
# In short: (§1)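 K562 pellets were dounce-homogenised in PBS pH 7.4 containing 1 mM MgCl2, and the crude extract, at 1 mg/mL protein, was exposed to 10 μM compound for 30 min. Aliquots were heated for 3 min across 48°C-58°C, pooled, brought to 0.5% NP-40 at 4°C and spun at 21,000xg for 90 min, with the supernatant taken as soluble protein. TMTpro 16plex LC-MS/MS with equalised channel sums quantified that protein. Values are log-two fold changes in thermal stability relative to solvent controls, taken from duplicates.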
# Tubastatin A = compound: CN1CCc2c(c3ccccc3n2Cc2ccc(C(=O)NO)cc2)C1 [Tubastatin A]
# In short: as §1
# [1] = compound: CNC(=O)C1=CC=CC=C1NC2=NC(=NC=C2Cl)NC3=C(C=C(C=C3)N4CCOCC4)OC
# In short: as §1
# defactinib = compound: CNC(=O)c1ccc(Nc2ncc(C(F)(F)F)c(NCc3nccnc3N(C)S(C)(=O)=O)n2)cc1 [defactinib]
# In short: as §1
# [2] = compound: CNc1nc(-c2ccc3c(N)n[nH]c3c2)cc(N2C[C@@H](C(=O)NC3CCCCC3)CC[C@H]2C)n1
# In short: as §1
# encorafenib = compound: COC(=O)N[C@@H](C)CNc1nccc(-c2cn(C(C)C)nc2-c2cc(Cl)cc(NS(C)(=O)=O)c2F)n1 [encorafenib]
# In short: as §1
# [3] = compound: COC(=O)[C@H](CCSC)NC(=O)C1=C(C=C(C=C1)NC[C@H](CS)N)C2=CC=CC=C2
# In short: as §1
# alisertib = compound: COc1cc(Nc2ncc3c(n2)-c2ccc(Cl)cc2C(c2c(F)cccc2OC)=NC3)ccc1C(=O)O [alisertib]
# In short: as §1
# [4] = compound: COc1cc2nc(-c3cc(F)ccc3O)nc(N[C@@H]3CNC[C@H]3C(C)(C)O)c2cc1OC
# In short: as §1
# gefitinib = compound: COc1cc2ncnc(Nc3ccc(F)c(Cl)c3)c2cc1OCCCN1CCOCC1 [gefitinib]
# In short: as §1
# lapatinib = compound: CS(=O)(=O)CCNCc1ccc(-c2ccc3ncnc(Nc4ccc(OCc5cccc(F)c5)c(Cl)c4)c3c2)o1 [lapatinib]
# In short: as §1
# pictilisib = compound: CS(=O)(=O)N1CCN(Cc2cc3nc(-c4cccc5[nH]ncc45)nc(N4CCOCC4)c3s2)CC1 [pictilisib]
# In short: as §1
# crizotinib = compound: C[C@@H](Oc1cc(-c2cnn(C3CCNCC3)c2)cnc1N)c1c(Cl)ccc(F)c1Cl [crizotinib]
# In short: as §1
# [5] = compound: C[C@H](C1=CC=C(C=C1)C(=O)NC2=C3C=CNC3=NC=C2)N
# In short: as §1
# duvelisib = compound: C[C@H](Nc1ncnc2nc[nH]c12)c1cc2cccc(Cl)c2c(=O)n1-c1ccccc1 [duvelisib]
# In short: as §1
# gandotinib = compound: Cc1cc(Nc2cc(CN3CCOCC3)c3nc(C)c(Cc4ccc(Cl)cc4F)n3n2)n[nH]1 [gandotinib]
# In short: as §1
# tozasertib = compound: Cc1cc(Nc2cc(N3CCN(C)CC3)nc(Sc3ccc(NC(=O)C4CC4)cc3)n2)n[nH]1 [tozasertib]
# In short: as §1
# doramapimod = compound: Cc1ccc(-n2nc(C(C)(C)C)cc2NC(=O)Nc2ccc(OCCN3CCOCC3)c3ccccc23)cc1 [doramapimod]
# In short: as §1
# bafetinib = compound: Cc1ccc(NC(=O)c2ccc(CN3CC[C@H](N(C)C)C3)c(C(F)(F)F)c2)cc1Nc1nccc(-c2cncnc2)n1 [bafetinib]
# In short: as §1
# [6] = compound: Cc1cccc(CC(=O)N2CCc3c2ccc(-c2cn(C)c4ncnc(N)c24)c3F)n1
# In short: as §1
# UniProt P23219, sequence (P23219 whole entry, looked up): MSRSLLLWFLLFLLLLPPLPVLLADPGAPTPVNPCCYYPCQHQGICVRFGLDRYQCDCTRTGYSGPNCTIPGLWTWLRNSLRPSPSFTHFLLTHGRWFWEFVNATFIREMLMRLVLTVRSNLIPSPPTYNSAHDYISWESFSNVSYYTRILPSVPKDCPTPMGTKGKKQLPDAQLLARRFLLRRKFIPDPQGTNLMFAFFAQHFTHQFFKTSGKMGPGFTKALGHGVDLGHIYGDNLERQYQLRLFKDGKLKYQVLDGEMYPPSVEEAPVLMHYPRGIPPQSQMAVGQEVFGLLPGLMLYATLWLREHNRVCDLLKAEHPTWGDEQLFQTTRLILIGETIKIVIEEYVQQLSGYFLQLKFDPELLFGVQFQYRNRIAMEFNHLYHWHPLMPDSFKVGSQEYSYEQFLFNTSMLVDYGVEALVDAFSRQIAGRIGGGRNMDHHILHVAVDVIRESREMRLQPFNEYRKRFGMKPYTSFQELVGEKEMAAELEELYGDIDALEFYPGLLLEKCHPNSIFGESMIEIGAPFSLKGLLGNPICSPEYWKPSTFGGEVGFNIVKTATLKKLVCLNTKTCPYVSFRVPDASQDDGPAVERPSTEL
# UniProt P53350, sequence (P53350 whole entry, looked up): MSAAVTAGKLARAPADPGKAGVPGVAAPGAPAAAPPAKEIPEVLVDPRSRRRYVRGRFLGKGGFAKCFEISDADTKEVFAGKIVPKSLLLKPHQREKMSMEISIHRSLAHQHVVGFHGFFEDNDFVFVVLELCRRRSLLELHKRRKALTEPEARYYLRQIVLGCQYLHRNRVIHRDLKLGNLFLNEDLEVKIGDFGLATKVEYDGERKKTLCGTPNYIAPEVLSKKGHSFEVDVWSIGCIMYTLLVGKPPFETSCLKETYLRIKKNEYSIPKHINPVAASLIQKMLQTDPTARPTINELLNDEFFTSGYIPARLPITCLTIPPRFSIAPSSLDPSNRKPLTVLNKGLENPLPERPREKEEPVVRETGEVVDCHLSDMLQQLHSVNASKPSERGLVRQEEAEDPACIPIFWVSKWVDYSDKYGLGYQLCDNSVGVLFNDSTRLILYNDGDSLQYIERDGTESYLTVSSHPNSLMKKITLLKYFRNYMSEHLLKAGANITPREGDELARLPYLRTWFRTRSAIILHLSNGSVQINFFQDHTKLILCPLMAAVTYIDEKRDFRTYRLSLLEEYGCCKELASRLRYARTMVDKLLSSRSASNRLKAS
# UniProt Q13362, sequence (Q13362 whole entry, looked up): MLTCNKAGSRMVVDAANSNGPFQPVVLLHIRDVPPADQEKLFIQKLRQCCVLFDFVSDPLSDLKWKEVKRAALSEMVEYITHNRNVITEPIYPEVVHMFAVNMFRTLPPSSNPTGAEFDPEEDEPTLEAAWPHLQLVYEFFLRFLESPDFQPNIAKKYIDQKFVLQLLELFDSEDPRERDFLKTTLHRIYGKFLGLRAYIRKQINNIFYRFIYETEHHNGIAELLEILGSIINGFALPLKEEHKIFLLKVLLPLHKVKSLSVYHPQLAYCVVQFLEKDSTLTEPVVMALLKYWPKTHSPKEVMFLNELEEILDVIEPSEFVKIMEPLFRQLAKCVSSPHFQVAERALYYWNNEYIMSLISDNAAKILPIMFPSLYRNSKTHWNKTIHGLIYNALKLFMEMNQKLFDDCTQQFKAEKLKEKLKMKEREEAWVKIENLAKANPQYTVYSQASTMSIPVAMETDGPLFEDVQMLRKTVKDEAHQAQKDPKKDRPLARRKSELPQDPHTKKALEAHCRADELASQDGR
# UniProt P28065, sequence (P28065 whole entry, looked up): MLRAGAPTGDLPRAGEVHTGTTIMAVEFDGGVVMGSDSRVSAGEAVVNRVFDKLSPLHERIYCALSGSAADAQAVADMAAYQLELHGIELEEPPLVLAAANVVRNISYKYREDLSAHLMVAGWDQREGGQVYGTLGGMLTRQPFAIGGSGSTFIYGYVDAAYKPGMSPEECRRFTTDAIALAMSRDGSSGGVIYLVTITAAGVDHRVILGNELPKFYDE
# UniProt P49642, sequence (P49642 whole entry, looked up): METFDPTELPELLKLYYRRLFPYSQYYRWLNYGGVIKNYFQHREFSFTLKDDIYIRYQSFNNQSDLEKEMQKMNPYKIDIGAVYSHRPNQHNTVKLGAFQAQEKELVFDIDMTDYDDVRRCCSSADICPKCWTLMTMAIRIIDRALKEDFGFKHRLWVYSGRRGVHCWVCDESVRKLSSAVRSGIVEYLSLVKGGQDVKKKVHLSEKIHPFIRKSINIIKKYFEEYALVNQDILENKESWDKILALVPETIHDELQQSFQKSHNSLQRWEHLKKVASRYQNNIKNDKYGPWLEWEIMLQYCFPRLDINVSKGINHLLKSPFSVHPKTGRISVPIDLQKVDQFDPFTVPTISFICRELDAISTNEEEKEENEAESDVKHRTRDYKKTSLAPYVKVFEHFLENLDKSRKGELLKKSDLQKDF
# UniProt Q9UMR5, sequence (Q9UMR5 whole entry, looked up): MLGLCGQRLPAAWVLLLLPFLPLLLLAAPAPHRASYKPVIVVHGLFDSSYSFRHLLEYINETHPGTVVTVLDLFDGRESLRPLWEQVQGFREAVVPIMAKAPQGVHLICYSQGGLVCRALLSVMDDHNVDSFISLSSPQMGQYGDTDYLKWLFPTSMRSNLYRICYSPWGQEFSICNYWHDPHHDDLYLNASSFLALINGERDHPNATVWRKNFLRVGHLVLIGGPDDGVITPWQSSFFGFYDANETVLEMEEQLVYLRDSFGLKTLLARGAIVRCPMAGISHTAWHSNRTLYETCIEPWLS
# UniProt Q8TEQ8, sequence (Q8TEQ8 whole entry, looked up): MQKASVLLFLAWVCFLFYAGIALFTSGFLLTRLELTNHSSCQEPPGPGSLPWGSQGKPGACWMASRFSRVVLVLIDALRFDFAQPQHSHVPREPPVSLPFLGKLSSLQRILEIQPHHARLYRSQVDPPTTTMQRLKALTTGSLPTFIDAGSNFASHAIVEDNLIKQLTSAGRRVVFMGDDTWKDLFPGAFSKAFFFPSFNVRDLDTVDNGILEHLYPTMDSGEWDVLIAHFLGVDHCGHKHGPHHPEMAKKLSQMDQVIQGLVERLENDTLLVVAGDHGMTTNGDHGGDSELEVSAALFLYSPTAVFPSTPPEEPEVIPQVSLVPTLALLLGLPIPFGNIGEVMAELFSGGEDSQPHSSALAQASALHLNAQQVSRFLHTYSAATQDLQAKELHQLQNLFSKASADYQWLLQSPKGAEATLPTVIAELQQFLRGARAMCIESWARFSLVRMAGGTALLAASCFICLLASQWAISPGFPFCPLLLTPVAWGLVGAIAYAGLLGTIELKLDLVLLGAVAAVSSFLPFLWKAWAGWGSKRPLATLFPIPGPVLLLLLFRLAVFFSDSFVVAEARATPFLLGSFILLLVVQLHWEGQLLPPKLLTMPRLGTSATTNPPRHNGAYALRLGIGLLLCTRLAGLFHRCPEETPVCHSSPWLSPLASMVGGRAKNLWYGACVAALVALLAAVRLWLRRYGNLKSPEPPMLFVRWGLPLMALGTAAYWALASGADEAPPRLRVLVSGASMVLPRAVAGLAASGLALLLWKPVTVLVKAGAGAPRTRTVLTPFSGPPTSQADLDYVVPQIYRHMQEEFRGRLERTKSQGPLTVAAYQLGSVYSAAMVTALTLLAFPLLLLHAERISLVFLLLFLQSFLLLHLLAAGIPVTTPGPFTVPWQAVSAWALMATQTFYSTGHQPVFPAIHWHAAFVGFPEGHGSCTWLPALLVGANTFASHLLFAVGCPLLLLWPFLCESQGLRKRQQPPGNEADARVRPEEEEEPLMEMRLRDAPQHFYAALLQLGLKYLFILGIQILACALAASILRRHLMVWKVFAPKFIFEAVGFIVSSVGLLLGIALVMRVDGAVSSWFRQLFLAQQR
# UniProt Q8N4L2, sequence (Q8N4L2 whole entry, looked up): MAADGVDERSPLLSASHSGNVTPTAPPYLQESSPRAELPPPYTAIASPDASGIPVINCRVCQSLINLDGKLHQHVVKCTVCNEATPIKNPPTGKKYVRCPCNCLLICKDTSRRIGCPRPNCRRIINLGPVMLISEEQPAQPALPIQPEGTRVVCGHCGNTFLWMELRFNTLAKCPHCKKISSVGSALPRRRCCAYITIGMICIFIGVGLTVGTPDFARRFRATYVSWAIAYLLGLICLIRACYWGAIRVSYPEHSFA
# UniProt P0C869, sequence (P0C869 whole entry, looked up): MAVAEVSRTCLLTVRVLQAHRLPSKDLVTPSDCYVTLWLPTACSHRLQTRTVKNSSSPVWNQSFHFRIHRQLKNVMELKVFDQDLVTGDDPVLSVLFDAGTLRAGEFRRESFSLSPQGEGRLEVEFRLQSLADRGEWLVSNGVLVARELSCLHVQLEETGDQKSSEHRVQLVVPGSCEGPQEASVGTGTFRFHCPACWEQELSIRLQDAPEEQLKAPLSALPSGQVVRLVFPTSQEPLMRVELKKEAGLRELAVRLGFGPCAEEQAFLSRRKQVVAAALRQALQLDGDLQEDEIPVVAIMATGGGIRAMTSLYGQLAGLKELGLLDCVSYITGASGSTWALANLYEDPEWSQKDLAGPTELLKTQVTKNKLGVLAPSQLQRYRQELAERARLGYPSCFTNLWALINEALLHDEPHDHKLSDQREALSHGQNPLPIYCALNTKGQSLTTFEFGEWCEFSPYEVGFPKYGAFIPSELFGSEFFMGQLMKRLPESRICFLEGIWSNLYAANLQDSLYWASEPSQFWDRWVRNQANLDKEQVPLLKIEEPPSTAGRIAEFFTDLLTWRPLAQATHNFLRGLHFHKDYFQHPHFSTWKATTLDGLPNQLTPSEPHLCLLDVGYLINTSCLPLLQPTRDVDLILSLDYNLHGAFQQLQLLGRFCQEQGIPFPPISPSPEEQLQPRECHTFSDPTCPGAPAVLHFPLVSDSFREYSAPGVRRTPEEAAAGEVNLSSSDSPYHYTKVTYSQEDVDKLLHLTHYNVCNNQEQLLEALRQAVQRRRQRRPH
Target,log2 fold change (alvocidib),log2 fold change (Tubastatin A),log2 fold change [1],log2 fold change (defactinib),log2 fold change [2],log2 fold change (encorafenib),log2 fold change [3],log2 fold change (alisertib),log2 fold change [4],log2 fold change (gefitinib),log2 fold change (lapatinib),log2 fold change (pictilisib),log2 fold change (crizotinib),log2 fold change [5],log2 fold change (duvelisib),log2 fold change (gandotinib),log2 fold change (tozasertib),log2 fold change (doramapimod),log2 fold change (bafetinib),log2 fold change [6]
PRIM1 (UniProt P49642),0,-0.11,0.023,-0.012,0.033,0.052,0.041,-0.054,-0.019,-0.008,-0.02,0.023,-0.064,0.024,0.004,-0.099,0.027,-0.022,-0.077,0.007
PRKCSH (UniProt K7ELL7),0.048,0.073,-0.026,0.006,-0.013,0.048,-0.002,0.018,0.083,-0.12,-0.009,0.028,0.061,0.181,0.1,-0.047,0.062,-0.044,0.031,-0.019
PPP2R5C isoform 5 (UniProt Q13362),0.016,-0.018,0.012,0.029,-0.048,0.029,-0.039,0.002,-0.014,0.004,-0.03,0.01,0.004,0.069,0.02,-0.08,0.054,-0.005,-0.001,-0.036
PLA2G4B isoform 6 (UniProt P0C869),-0.035,0.054,-0.032,0.024,0.051,0.09,0.177,-0.009,0.073,0.115,-0.001,-0.032,-0.49,-0.015,-0.038,0.069,-0.009,0,-0.133,0.086
PIP4K2B (UniProt P78356),0.223 (active),0.008,-0.014,0.031,-0.065,0.062,-0.093,-0.036,-0.028,0.013,0.033,0.044,-0.019,0.01,0.006,0.029,-0.029,-0.001,0.164,-0.067
PREP (UniProt P48147),0.018,-0.021,0.018,0.005,-0.019,-0.024,0.361 (active),-0.011,0.013,-0.012,-0.024,-0.013,-0.016,0.009,0.043,-0.042,-0.012,-0.001,-0.004,-0.01
PPME1 isoform 4 (UniProt Q9Y570),0.01,0.024,0.008,0.024,0.002,-0.001,-0.066,0.031,0.005,0.002,-0.014,0.009,0.005,-0.014,0.002,-0.002,0.048,0.026,0.052,-0.006
PPT2 isoform 3 (UniProt Q9UMR5),-0.051,0.014,-0.005,-0.067,0,-0.014,0.059,0.013,0.015,0.031,-0.053,-0.032,0.035,0.058,0.06,0.016,0.004,0,0.005,-0.05
PSMB9 (UniProt P28065),-0.052,0.076,0.006,0.034,0.31,-0.076,0.027,-0.04,0.139,-0.016,-0.093,0.028,-0.098,-0.033,0.01,0.013,-0.087,-0.033,-0.25,0.022
PIP4P2 (UniProt Q8N4L2),-0.03,0.038,-0.021,-0.009,0.062,0,-0.12,0.006,0.052,0.111,0.021,-0.019,0.021,0.053,0.027,-0.021,0.061,0.033,-0.09,-0.009
PTPN1 (UniProt P18031),-0.002,-0.048,0.018,0.015,-0.033,-0.003,0.014,0.005,0.047,0.014,-0.022,-0.022,-0.031,-0.042,-0.007,-0.055,0.069,0.059,-0.029,0.062
PIGO (UniProt Q8TEQ8),0.038,-0.112,-0.095,0.046,0.143,0.019,-0.121,0.061,-0.073,0.013,0.047,0.133,-0.02,0.019,0.076,-0.193,0.117,-0.186,-0.026,0.037
PLK1 (UniProt P53350),0.059,-0.108,-0.347 (active),-0.268,0.006,0.097,-0.034,-0.003,-0.023,0.003,-0.024,0.013,-0.179,0.168,0.043,-0.088,0.003,0.03,-0.019,-0.055
POLR2B (UniProt P30876),-0.008,-0.092,0.057,0.004,-0.026,0.022,0.121,0.002,-0.018,0.012,0.009,-0.048,-0.054,-0.032,0.001,-0.018,-0.016,0.046,-0.067,0.036
PTGS1 isoform 6 (UniProt P23219),-0.154,0.023,-0.052,-0.119,-0.057,-0.008,0.027,-0.051,0.021,-0.011,0.004,-0.068,0.007,-0.236 (active),-0.001,0.109,0.029,0.036,-0.079,0.093
POLR2M (UniProt P0CAP2),-0.002,0.031,0.021,0.037,0.035,0.33 (active),-0.047,-0.011,0.019,0.027,-0.034,-0.055,0.016,-0.031,0.015,0.02,0.185,0.009,-0.011,0.041
